In PubChem BioAssay (NCATS):
“And” between values parts separate entries of the source, which are not always exact repeats. Equal values may be shown once. Inconclusive results are not listed. Entries that show only a call come without a potency. The source made the active and inactive calls. Unless noted, calls come from the whole dose curve; as a rule, active = well fitted curve in the direction sought with a large enough effect; inconclusive = small, poorly fitted or top-dose-only effect, or another doubt; inactive = no such curve, though single readings can be large; an effect the other way counts as inactive or inconclusive.

Experiments:
[1] = biological target: Calcium and integrin-binding protein 1 (Homo sapiens) (UniProt Q99828); test: Primary qHTS for Identification of Calcium Integrin Binding Protein 1 (CIB1) Competitor (AID 1508620);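 note: GST tagged CIB1 binding a fluorescein labelled alphaIIb integrin peptide tracer; top concentration of the series differs between compounds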
Summary of the method: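 CIB1-GST (1 uM final) and compound incubated 15 min at room temperature before adding FITC-alphaIIb peptide tracer (100 nM final). Competition for binding read by fluorescence polarization (ex 480, em 540) after another 15 min at room temperature.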

[2] = biological target: Cytochrome P450 2D6 (Homo sapiens) (UniProt P10635); test: Cytochrome P450 family 2 subfamily D member 6 (CYP2D6) small molecule antagonists: luciferase biochemical (cell-free) qHTS assay (AID 1645840; active = well fitted curve in the direction sought with a large enough effect in the repeat runs; an effect the other way counts as inactive or inconclusive; note: nearly all actives have a fitted effect of over 55% in size; note: potency is the fitted concentration of half-maximal effect)
Summary of the method: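 P450-Glo luminescent screen: recombinant CYP2D6 enzyme–proluciferin substrate mix preincubated with compound 10 min at room temperature, then NADPH regeneration added for 1 h at room temperature. Detection reagent added for 20 min; luciferin light read as relative luminescence units.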

[3] = Primary qHTS for inhibitors of nuclear receptor binding SET domain protein 2 (NSD2) in an isogenic RCH-ACV NSD2 p.E1099K mutant (9B) (AID 1645876); note: nearly all actives have a fitted effect of over 70% in size; note: potency is the fitted concentration of half-maximal effect
[4] = Primary qHTS for inhibitors of nuclear receptor binding SET domain protein 2 (NSD2) in an RCH-ACV wild type WT cells (2C) (AID 1645877); note: nearly all actives have a fitted effect of over 70% in size; note: potency is the fitted concentration of half-maximal effect
[5] = biological target: Catechol O-methyltransferase (Homo sapiens) (UniProt P21964); test: Confirmatory Screen for Target Class Profiling of Small Molecule Inhibitors of Methyltransferases (AID 1745852); conditions: MTase-Glo luminescence, SAH detection, recombinant enzyme; measured here: COMT max response; stronger effect = lower value
[6] = biological target: Guanidinoacetate N-methyltransferase (Homo sapiens) (UniProt Q14353); test: as above; conditions: activity change, negative = inhibition: at 57.3 µM (top of the series) unless noted
[7] = biological target: Nicotinamide N-methyltransferase (Homo sapiens) (UniProt P40261); test: as above; conditions: MTase-Glo luminescence, SAH detection, recombinant enzyme; measured here: NNMT max response; stronger effect = lower value
[8] = biological target: Phenylethanolamine N-methyltransferase (Homo sapiens) (UniProt P11086); test: as above; conditions: MTase-Glo luminescence, SAH detection, recombinant enzyme; measured here: PNMT max response; stronger effect = lower value
Chain of Phenylethanolamine N-methyltransferase (Homo sapiens) (P11086 whole entry, looked up): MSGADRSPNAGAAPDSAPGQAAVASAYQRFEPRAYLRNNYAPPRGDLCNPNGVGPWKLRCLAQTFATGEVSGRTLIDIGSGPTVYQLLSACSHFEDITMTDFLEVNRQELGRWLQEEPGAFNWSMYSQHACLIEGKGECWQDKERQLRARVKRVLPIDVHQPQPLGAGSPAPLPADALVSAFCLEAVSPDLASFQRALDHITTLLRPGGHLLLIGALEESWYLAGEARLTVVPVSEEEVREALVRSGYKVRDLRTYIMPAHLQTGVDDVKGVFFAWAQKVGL

Chain of Calcium and integrin-binding protein 1 (Homo sapiens) (Q99828 whole entry, looked up): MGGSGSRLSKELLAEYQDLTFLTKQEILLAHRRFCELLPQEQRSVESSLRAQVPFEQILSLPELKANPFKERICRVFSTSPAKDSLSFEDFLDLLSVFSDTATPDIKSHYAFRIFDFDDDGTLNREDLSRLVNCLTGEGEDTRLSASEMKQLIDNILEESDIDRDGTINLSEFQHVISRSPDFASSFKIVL
Chain of Cytochrome P450 2D6 (Homo sapiens) (P10635 whole entry, looked up): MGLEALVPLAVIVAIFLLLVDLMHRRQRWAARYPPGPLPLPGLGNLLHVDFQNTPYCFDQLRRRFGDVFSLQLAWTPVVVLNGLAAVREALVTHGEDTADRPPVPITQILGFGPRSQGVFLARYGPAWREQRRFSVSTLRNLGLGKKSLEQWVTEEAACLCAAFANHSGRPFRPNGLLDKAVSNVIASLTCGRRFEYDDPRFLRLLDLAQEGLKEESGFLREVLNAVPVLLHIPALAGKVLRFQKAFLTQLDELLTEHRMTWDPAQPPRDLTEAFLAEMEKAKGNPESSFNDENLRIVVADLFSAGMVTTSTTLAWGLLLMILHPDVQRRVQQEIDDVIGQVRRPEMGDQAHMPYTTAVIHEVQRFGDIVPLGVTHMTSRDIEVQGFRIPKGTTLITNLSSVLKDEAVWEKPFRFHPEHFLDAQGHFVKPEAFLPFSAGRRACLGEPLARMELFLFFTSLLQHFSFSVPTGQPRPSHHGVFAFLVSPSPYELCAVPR
Chain of Catechol O-methyltransferase (Homo sapiens) (P21964 whole entry, looked up): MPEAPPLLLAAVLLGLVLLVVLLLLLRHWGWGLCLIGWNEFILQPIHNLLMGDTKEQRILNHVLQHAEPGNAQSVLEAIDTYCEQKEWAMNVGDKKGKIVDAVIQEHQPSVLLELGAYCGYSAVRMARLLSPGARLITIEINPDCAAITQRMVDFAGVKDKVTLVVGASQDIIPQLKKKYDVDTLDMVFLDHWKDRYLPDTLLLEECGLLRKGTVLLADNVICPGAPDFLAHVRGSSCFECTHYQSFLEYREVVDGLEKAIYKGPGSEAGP
Chain of Nicotinamide N-methyltransferase (Homo sapiens) (P40261 whole entry, looked up): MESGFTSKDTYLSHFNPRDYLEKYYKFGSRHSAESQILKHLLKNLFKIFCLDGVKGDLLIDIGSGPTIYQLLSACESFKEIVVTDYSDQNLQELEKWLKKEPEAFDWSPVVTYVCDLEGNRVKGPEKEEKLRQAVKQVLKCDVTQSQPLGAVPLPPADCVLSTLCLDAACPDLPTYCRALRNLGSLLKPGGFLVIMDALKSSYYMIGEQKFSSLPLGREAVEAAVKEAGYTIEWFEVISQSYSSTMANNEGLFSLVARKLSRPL

| Compound | Potency [1] | Potency [2] | Potency [3] | Potency [4] | activity [5] | activity change, negative = inhibition [6] | activity [7] | activity [8] |
| --- | --- | --- | --- | --- | --- | --- | --- | --- |
| COc1cc(C(=O)NC2CCN(C)CC2)c(F)cc1Nc1ncc2c(n1)N(C1CCCC1)CC(F)(F)C(=O)N2C | inactive | inactive | 59 nM (active) | 83.3 nM (active) | – | – | – | – |
| COc1cc(Br)c(S(=O)(=O)Nc2ccc(C(F)(F)F)c(O[C@@H]3CCN(C)C3)c2)cc1OC | inactive | 23.9 µM (active) | inactive | inactive | – | – | – | – |
| CCCCOC(=O)NC(=O)C1c2ccccc2Oc2ccccc21 | inactive | inactive | inactive | inactive | – | – | – | – |
| CCCCCCOc1cc2c(cc1N(C)c1ncc(C(=O)O)cn1)C(C)(C)CCC2(C)C | inactive | 10.7 µM (active) | inactive | inactive | – | – | – | – |
| CCc1cnn2c(NCc3ccc[n+]([O-])c3)cc(N3CCCCC3CCO)nc12 (stereo not given) | inactive | inactive | 9.2 nM (active) | 9.2 nM (active) | – | – | – | – |
| O=C(O)Cc1ccc2oc(-c3ccc(NC(=O)/C=C/c4ccc(Br)cc4)c(F)c3)nc2c1 | inactive | inactive | inactive | inactive | – | – | – | – |
| Nc1nc(Nc2ccc(S(N)(=O)=O)cc2)n(C(=S)Nc2c(F)cccc2F)n1 | inactive | 10.7 µM (active) | inactive | inactive | – | – | – | – |
| CCOC(=O)Nc1cc(-c2ccc(C)c(NS(C)(=O)=O)c2)nn2c(C)nnc12 | inactive | inactive | 728 nM (active) | 515 nM (active) | – | – | – | – |
| N#Cc1ccc2[nH]cc(CCCCN3CCN(c4ccc5oc(C(N)=O)cc5c4)CC3)c2c1 | inactive | 4.77 µM (active) | 14500 nM (active) | 16300 nM (active) | -8.1% | -4.3% | -49.2% | -11.6% |
| CC(=O)N1CCN(C(=O)Cc2ccc(Nc3ncc(F)c(Nc4ccc(C(=O)Nc5ccccc5Cl)cc4)n3)cc2)CC1 | inactive | inactive | 1630 nM (active) | 2050 nM (active) | – | – | – | – |
| Cc1ccc(Cc2c(C)nc3nc(SCC(=O)NCCN4CCNCC4)nn3c2C)cc1 | inactive | inactive | inactive | inactive | – | – | – | – |
| c1ccc(-c2csc(N3CCOCC3)n2)cc1 | inactive | inactive | inactive | inactive | – | – | – | – |
| CCN(Cc1cccnc1)C(=O)CN(c1ccc(OC)nc1)S(=O)(=O)c1ccccc1C | inactive | inactive | inactive | inactive | – | – | – | – |
| O=C(O)CC1CCC(c2ccc(-c3ccc4nc(C(=O)NCc5ccc(OC(F)(F)F)cc5)cn4c3)cc2)CC1 (stereo not given) | inactive | inactive | inactive | inactive | – | – | – | – |
| C[C@@H]1CN(Cc2ccccc2)C[C@H]1c1nc2c(cnn2C2CCOCC2)c(=O)[nH]1 | inactive | inactive | inactive | inactive | – | – | – | – |
| CC(C)[C@@H]1C(=O)N(S(C)(=O)=O)[C@@H]2CCN(C(=O)/C=C/CN3CCCCC3)[C@H]21 | inactive | inactive | inactive | inactive | – | – | – | – |
| CCNC(=O)Nc1ccc(-c2nc3c(c(N4CCOC[C@@H]4C)n2)CCN(c2ncccn2)C3)cc1 | inactive | 10.7 µM (active) | 72.8 nM (active) | 103 nM (active) | – | – | – | – |
| CCOc1cc(N2CCC(O)CC2)ccc1Nc1ncc2c(n1)N(C1CCCC1)CCC(=O)N2C | inactive | inactive | 2050 nM (active) | 1830 nM (active) | – | – | – | – |
| COc1ccc(F)cc1-c1cc(NC(=O)[C@@H]2CCCNC2)ncc1Cl | inactive | inactive | 64.9 nM (active) | 64.9 nM (active) | – | – | – | – |
| N#Cc1cc(F)cc(-c2nc(-c3ccccn3)no2)c1 | inactive | 10.7 µM (active) | inactive | inactive | – | – | – | – |
| COc1ccc(N2CCOCC2)c2sc(NC(=O)N3CCC(C)(O)CC3)nc12 | inactive | 16.9 µM (active) | inactive | inactive | – | – | – | – |
| CC(=O)NC1=NN(C(C)=O)C(C)(c2ccccc2)S1 (stereo not given) | inactive | inactive | 4590 nM (active) | 4090 nM (active) | – | – | – | – |
| COc1cc2ncnc(Nc3cccc(O)c3)c2cc1OC | inactive | inactive | 2900 nM (active) | 3250 nM (active) | – | – | – | – |
| CC(Oc1ccc2[nH]nc(/C=C/c3cnn(CCO)c3)c2c1)c1c(Cl)cncc1Cl (stereo not given) | inactive | 2.39 µM (active) | 115 nM (active) | 103 nM (active) | – | – | – | – |
| Cc1cc(OCc2nc(-c3ccccc3Cl)cs2)ccc1OCC(=O)O | inactive | inactive | inactive | inactive | – | – | – | – |
| COc1cccc(Nc2ncnn3ccc(CN4CC[C@@H](N)[C@H](O)C4)c23)c1 | inactive | 9.52 µM (active) | 4680 nM (active) | 4680 nM (active) | – | – | – | – |
| O=C(Nc1ccccc1)N1CCN(Cc2ccc3ccccc3n2)CC1 | inactive | inactive | inactive | inactive | – | – | – | – |
| CCN1CCN(Cc2ccc(NC(=O)c3ccc(C)c(NC(=O)c4cncc(-c5cccs5)c4)c3)cc2C(F)(F)F)CC1 | inactive | 3.38 µM (active) | 45.9 nM (active) and 166 nM (active) | 51.5 nM (active) and 186 nM (active) | – | – | – | – |
| Cc1ccccc1NC(=O)Nc1ccc(CC(=O)N(C)[C@@H](CC(C)C)C(=O)NCC[C@H](NC(=O)[C@@H]2CCCN2S(=O)(=O)c2cc(Cl)cc(Cl)c2)C(=O)O)cc1 | inactive | inactive | inactive | inactive | – | – | – | – |
